Assay results reported in PubChem BioAssay AID588352 (The Scripps Research Institute Molecular Screening Center, 2011).
The campaign covered roughly 360,000 compounds. About 620 (0.17%) were called active.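 How the source made its calls: active means inhibition above a per-campaign cutoff, the mean of all compounds plus 3 SD (cut at about 60% in these data); inactive means the rest.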 The entries come from a sample that favours actives as a whole.

Each compound was assayed against Nuclear receptor coactivator 3 (Homo sapiens) (UniProt Q9Y6Q9) (assay: NCOA3 GAL4-fusion reporter inhibition – cell-based, luminescence, primary screen (AID 588352;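 further: 0% = DMSO-treated cells and 100% = gossypol-treated cells at 36 µM; higher means less SRC3-driven luciferase light from the GAL4 reporter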)). Conditions: HEK293 GAL4-SRC3 luciferase reporter, at 3.6 µM, stronger effect = higher value.
Sequence of Nuclear receptor coactivator 3 (Homo sapiens) (Q9Y6Q9 whole entry, looked up, the tested form may be a part): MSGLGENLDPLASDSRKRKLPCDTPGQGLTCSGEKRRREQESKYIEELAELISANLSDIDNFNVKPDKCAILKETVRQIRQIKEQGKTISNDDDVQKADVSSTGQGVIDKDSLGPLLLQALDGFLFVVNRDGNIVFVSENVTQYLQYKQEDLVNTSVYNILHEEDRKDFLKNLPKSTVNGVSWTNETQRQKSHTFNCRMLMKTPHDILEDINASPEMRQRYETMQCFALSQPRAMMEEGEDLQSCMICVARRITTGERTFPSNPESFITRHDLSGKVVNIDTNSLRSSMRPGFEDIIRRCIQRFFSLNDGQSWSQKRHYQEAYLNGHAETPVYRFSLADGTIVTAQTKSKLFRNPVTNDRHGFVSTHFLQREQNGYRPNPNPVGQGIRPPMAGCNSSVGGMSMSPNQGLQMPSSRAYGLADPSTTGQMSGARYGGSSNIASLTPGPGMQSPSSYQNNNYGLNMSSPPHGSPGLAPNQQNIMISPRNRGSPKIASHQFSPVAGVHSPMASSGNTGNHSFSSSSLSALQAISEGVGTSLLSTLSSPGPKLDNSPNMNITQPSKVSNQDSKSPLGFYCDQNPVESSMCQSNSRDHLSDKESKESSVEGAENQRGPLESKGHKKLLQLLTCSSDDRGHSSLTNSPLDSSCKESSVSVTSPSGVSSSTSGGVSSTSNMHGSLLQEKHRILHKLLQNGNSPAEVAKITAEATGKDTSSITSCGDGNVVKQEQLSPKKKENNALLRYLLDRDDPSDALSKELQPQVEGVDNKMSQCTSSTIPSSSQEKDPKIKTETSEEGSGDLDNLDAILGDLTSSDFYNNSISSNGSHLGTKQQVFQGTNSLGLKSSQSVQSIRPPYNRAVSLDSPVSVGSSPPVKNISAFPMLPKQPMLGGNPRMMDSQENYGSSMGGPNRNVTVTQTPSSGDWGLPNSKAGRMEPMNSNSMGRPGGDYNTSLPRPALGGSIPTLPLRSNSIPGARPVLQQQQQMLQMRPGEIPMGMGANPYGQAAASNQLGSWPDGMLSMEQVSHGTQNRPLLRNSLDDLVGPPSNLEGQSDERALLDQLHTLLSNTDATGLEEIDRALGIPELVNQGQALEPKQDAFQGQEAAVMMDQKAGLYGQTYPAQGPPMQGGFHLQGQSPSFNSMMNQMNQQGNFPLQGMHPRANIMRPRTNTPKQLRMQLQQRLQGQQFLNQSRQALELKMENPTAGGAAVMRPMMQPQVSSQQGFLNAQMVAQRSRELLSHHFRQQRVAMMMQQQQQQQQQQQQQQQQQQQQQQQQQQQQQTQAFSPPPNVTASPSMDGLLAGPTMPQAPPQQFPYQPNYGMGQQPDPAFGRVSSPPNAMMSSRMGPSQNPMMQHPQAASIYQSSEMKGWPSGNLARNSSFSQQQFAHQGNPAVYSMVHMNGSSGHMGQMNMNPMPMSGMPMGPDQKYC
`O=S1(=O)CCC(NC(=S)SCc2ccccc2Br)C1` (stereo not given) was tested, and the inhibition was 8% (inactive).
With `Nc1nc(SCC(=O)NNc2c(Cl)cc(Cl)cc2Cl)n[nH]1` the inhibition was 18% (inactive).
For `CC(=O)c1ccc(OC(=O)N2CCOCC2)cc1`, the inhibition was -9.63% (inactive).
`O=C(O)C1CCN(C(=O)OCc2ccccc2)CC1` was tested, and the inhibition was -70.7% (inactive).
For `COc1ccc(S(=O)(=O)NCC(=O)NC2CC2)cc1OC`, the inhibition was -59% (inactive).
For `Cc1ccc(S(=O)(=O)NCC(=O)N(CC(=O)NC2CCCCC2)Cc2ccco2)cc1`, the inhibition was 12.3% (inactive).
In the case of `COc1ccc(C(CNC(=O)c2cccc(S(=O)(=O)Nc3ccc(Br)cc3)c2)N(C)C)cc1` (stereo not given), the inhibition is reported as 1.78% (inactive).
`Cc1cc2ncn(CCCCOc3ccccc3)c2cc1C` was tested, and the inhibition was -3.7% (inactive).
With `Cc1ccc(NC(=O)NC(=O)CSc2nnc(-c3ccc(OC(F)F)cc3)n2N)c(C)c1` the inhibition was -17.3% (inactive).
For `C/C(=C\c1ccccc1)C1NC(=O)c2c(sc3c2CCCC3)N1` (stereo not given), the inhibition was 21.8% (inactive).
For `Cc1cc(C)c(C2C3=C(Nc4c2c(C)nn4-c2ccccn2)c2ccccc2C3=O)c(C)c1` (stereo not given), the inhibition was 9.07% (inactive).
`Cc1ccc(OC(=O)c2ccccc2C(=O)OCC(F)(F)C(F)F)cc1` was tested, and the inhibition was 12% (inactive).
For `Cc1cccc(N2CCN(C(=O)COCc3cc(-c4ccc5c(c4)OCO5)on3)CC2)c1C`, the inhibition was -10.1% (inactive).
`CC1(C(=O)O)CCCN(C(=O)/C=C/c2ccccc2)C1` (stereo not given) was tested, and the inhibition was -1.88% (inactive).
For `O=C(Cn1nc([N+](=O)[O-])nc1Br)NC1CCCCC1`, the inhibition was 5.25% (inactive).
In the case of `O=C(O)C1CCN(C(=O)c2cc(F)cc3c2OCOC3)CC1`, the inhibition is reported as 1.17% (inactive).
`CCN(Cc1ccccc1)C(=O)CN1C(=S)NC(C)(C)CC1C` (stereo not given) was tested, and the inhibition was -5.54% (inactive).
`CC1(C)NC(=O)N(CC(=O)Nc2cc(C(F)(F)F)cc(C(F)(F)F)c2)C1=O` was tested, and the inhibition was 22.2% (inactive).
In the case of `CCN1/C(=C\c2ccc3ccccc3[n+]2CC)Sc2cc(C)ccc21`, the inhibition is reported as 64.7% (active).
`C=CCn1c(C)cc(C2=NNC(=NCC)SC2)c1C` was tested, and the inhibition was 86% (active).
For `C/C=C(/C)C(=O)O[C@@H]1c2cc3c(c4c2[C@@]2(CO4)C(=O)C(OC)=C(OC)C=C2C[C@@H](C)[C@H]1C)OCO3`, the inhibition was -4.38% (inactive).
In the case of `CCN(CC)S(=O)(=O)N1CCC(C(=O)NC(C)CCc2ccccc2)CC1` (stereo not given), the inhibition is reported as 15.5% (inactive).
With `CC(OC(=O)c1ccc(NS(=O)(=O)c2ccc3[nH]c(=O)[nH]c3c2)cc1)C(=O)Nc1cccc(Cl)c1Cl` (stereo not given) the inhibition was 4.52% (inactive).
`C=CCOc1ccccc1/C=N/NC(=O)Cc1ccccc1` was tested, and the inhibition was -4.16% (inactive).
`O=C(N/N=C/c1cccc([N+](=O)[O-])c1)C1CC(=O)N(c2ccc(Br)cc2)C1` (stereo not given) was tested, and the inhibition was -0.6% (inactive).
For `COc1ccc(CCNC(=O)CCc2cn(C)c3ccccc23)c(OC)c1`, the inhibition was -10.8% (inactive).
In the case of `Cc1[nH]c(=O)c(C(=O)/C=C/c2ccccc2)c2c1CCCC2`, the inhibition is reported as 64.9% (active).
`O=C(O)CCCn1cc(NC(=O)COc2cccc(Cl)c2)cn1` was tested, and the inhibition was 19.3% (inactive).
`CCn1c(NC(=O)c2nn(C)cc2Br)nc2ccccc21` was tested, and the inhibition was 9.26% (inactive).
In the case of `CN(C)CC(C)(C)CNC(=O)c1cc(Br)cc(Br)c1O`, the inhibition is reported as -17% (inactive).
`O=C(Nc1cc(Br)ccc1F)c1nc[nH]c1C(=O)NCc1ccccc1` was tested, and the inhibition was 16.5% (inactive).
`CC1CCCCC1NC(=O)c1cc(=O)[nH]c2ccccc12` (stereo not given) was tested, and the inhibition was 9.65% (inactive).
In the case of `O=C(NC(Nc1nc2ccc([N+](=O)[O-])cc2s1)(C(F)(F)F)C(F)(F)F)c1ccccc1`, the inhibition is reported as 76.7% (active).
With `CC(C)OC(=O)c1ccc(NCc2cc(O)ccc2O)cc1Cl` the inhibition was -31.6% (inactive).
For `O=C(NCc1ccco1)C1CCCN1S(=O)(=O)c1ccccc1C(F)(F)F` (stereo not given), the inhibition was 8.79% (inactive).
`CC(C)c1cc(C(N)=O)c(NC(=O)c2cccc(COc3ccc(Br)cc3)c2)s1` was tested, and the inhibition was -149% (inactive).
`Cc1ccc(Cn2c(C)c3cnn(CC(=O)NCCN4CCOCC4)c(=O)c3c2C)cc1` was tested, and the inhibition was -3.71% (inactive).
For `Cc1ccc(OCCNC(=O)c2cccc(S(=O)(=O)N3CCN(Cc4ccccc4)CC3)c2)cc1`, the inhibition was 0.45% (inactive).
For `COc1ccccc1Cn1c(C)nnc1-c1cnn(C)c1N`, the inhibition was 19.6% (inactive).
In the case of `Cc1cc(=O)oc2cc(OCC3CC(c4ccccc4Cl)=NO3)ccc12` (stereo not given), the inhibition is reported as -29.1% (inactive).
With `COc1ccc(CNC(=O)COC(=O)C2=Cc3ccccc3OC2)cc1` the inhibition was -19.6% (inactive).
For `C=CCSc1nnc(Cn2c(=O)sc3ccccc32)n1C`, the inhibition was 5.67% (inactive).
`COc1ccc(Cl)cc1NC(=O)C(C)N1CCc2ccccc21` (stereo not given) was tested, and the inhibition was -3.25% (inactive).
In the case of `CCOC(=O)CN(C)S(=O)(=O)c1ccc(-c2cc(C(=O)OC)sc2C(F)(F)F)cc1`, the inhibition is reported as 9.38% (inactive).
For `OCCCNc1nccc(-c2cc(Nc3cccc(Cl)c3)ncn2)n1`, the inhibition was 90.9% (active).
For `O=C(O)c1ccccc1C(=O)NC1=NN(c2ccccc2)CC1`, the inhibition was 3.76% (inactive).
In the case of `COc1ccc(F)cc1C(=O)C1CCCN(C(=O)CCc2ccccn2)C1` (stereo not given), the inhibition is reported as 14.9% (inactive).
With `CCc1nc2c(OCCOc3ccccc3)cccn2c1N(C)C(=O)c1cccs1` the inhibition was -22.5% (inactive).
In the case of `COC(=O)/C(=C1\Oc2ccc(C(C)(C)C)cc2S1)C(F)(F)F`, the inhibition is reported as 5.95% (inactive).
`O=C(O)CCc1cccnc1` was tested, and the inhibition was -1.19% (inactive).
